In all, about 5,500 compounds went through this assay and about 2,000 (36%) were called active. Inconclusive results (about 18%) are left out. No stated cut-off is given here; in the data, active means normalized growth mostly below about 0.91 (no sharp cut-off); inconclusive means no clear call, values can overlap the other calls; inactive means mostly above about 0.92. The list shows a part of the results.
Test: chemical genetic growth profiling, strain panel (AID 1159580);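 further: tested at 20 µM; growth read once vehicle control cultures reached saturation at 30 °C; 1 = growth at the plate median or of vehicle wells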
Settings: growth OD

Measured: normalized growth

C[C@]12C=CC(=O)C=C1CCC1C2[C@@H](O)C[C@@]2(C)C1CC[C@]2(O)C(=O)CO (stereo not given in full)
inactive: S. cerevisiae deletion strains, locus YJR075W, strain HOC1, stronger effect = lower value 0.993 | S. cerevisiae deletion strains, locus YKL009W, strain mrt4, stronger effect = lower value 0.976 | S. cerevisiae deletion strains, locus YKL068W, stronger effect = lower value 0.991 | S. cerevisiae deletion strains, locus YKL085W, strain MDH1 (second series), stronger effect = lower value 0.98 | S. cerevisiae deletion strains, locus YKL085W, strain MDH1, stronger effect = lower value 0.98 | S. cerevisiae deletion strains, locus YKL160W, strain elf1, stronger effect = lower value 0.981 | S. cerevisiae deletion strains, locus YKL190W, strain CNB1, stronger effect = lower value 0.996 | S. cerevisiae deletion strains, locus YKR001C, strain vps1, stronger effect = lower value 0.991 | S. cerevisiae deletion strains, locus YKR026C, strain gcn3, stronger effect = lower value 0.997 | S. cerevisiae deletion strains, locus YKR091W, strain srl3, stronger effect = lower value 0.999 | S. cerevisiae deletion strains, locus YLL001W, strain dnm1, stronger effect = lower value 0.978 | S. cerevisiae deletion strains, locus YLL026W, stronger effect = lower value 0.995 | S. cerevisiae deletion strains, locus YLL041C, strain sdh2, stronger effect = lower value 0.989 | S. cerevisiae deletion strains, locus YLR027C, strain aat2, stronger effect = lower value 0.995 | S. cerevisiae deletion strains, locus YLR039C, strain RIC1, stronger effect = lower value 0.974 | S. cerevisiae deletion strains, locus YLR058C, strain SHM2, stronger effect = lower value 0.994 | S. cerevisiae deletion strains, locus YLR102C, strain apc9, stronger effect = lower value 0.98 | S. cerevisiae deletion strains, locus YLR113W, strain HOG1, stronger effect = lower value 1.01 | S. cerevisiae deletion strains, locus YLR221C, strain rsa3, stronger effect = lower value 1.01 | S. cerevisiae deletion strains, locus YLR258W, strain gsy2, stronger effect = lower value 0.991 | S. cerevisiae deletion strains, locus YLR262C, strain YPT6 (second series), stronger effect = lower value 0.992 | S. cerevisiae deletion strains, locus YLR262C, strain YPT6, stronger effect = lower value 0.991 | S. cerevisiae deletion strains, locus YLR268W, strain sec22, stronger effect = lower value 0.948 | S. cerevisiae deletion strains, locus YLR320W, strain mms22, stronger effect = lower value 0.97 | S. cerevisiae deletion strains, locus YLR330W, strain CHS5, stronger effect = lower value 0.99 | S. cerevisiae deletion strains, locus YLR342W, strain FKS1 (second series), stronger effect = lower value 0.979 | S. cerevisiae deletion strains, locus YLR342W, strain FKS1, stronger effect = lower value 0.997 | S. cerevisiae deletion strains, locus YLR357W, strain rsc2, stronger effect = lower value 0.989 | S. cerevisiae deletion strains, locus YLR370C, strain arc18, stronger effect = lower value 0.988 | S. cerevisiae deletion strains, locus YLR371W, strain rom2, stronger effect = lower value 0.964 | S. cerevisiae deletion strains, locus YLR384C, strain iki3, stronger effect = lower value 0.991 | S. cerevisiae deletion strains, locus YLR418C, strain cdc73, stronger effect = lower value 0.98 | S. cerevisiae deletion strains, locus YML016C, strain PPZ1, stronger effect = lower value 0.988 | S. cerevisiae deletion strains, locus YML032C, strain rad52, stronger effect = lower value 0.972 | S. cerevisiae deletion strains, locus YML120C, strain ndi1, stronger effect = lower value 0.984 | S. cerevisiae deletion strains, locus YML124C, strain tub3, stronger effect = lower value 0.989 | S. cerevisiae deletion strains, locus YMR058W, strain fet3, stronger effect = lower value 0.996 | S. cerevisiae deletion strains, locus YMR078C, strain ctf18, stronger effect = lower value 0.974 | S. cerevisiae deletion strains, locus YMR125W, strain sto1, stronger effect = lower value 0.99 | S. cerevisiae deletion strains, locus YMR129W, stronger effect = lower value 0.993 | S. cerevisiae deletion strains, locus YMR205C, strain PFK2, stronger effect = lower value 0.998 | S. cerevisiae deletion strains, locus YMR223W, strain ubp8, stronger effect = lower value 1 | S. cerevisiae deletion strains, locus YMR231W, strain pep5, stronger effect = lower value 0.991 | S. cerevisiae deletion strains, locus YMR307W, strain GAS1, stronger effect = lower value 0.893 | S. cerevisiae deletion strains, locus YNL067W, strain RPL9B, stronger effect = lower value 1 | S. cerevisiae deletion strains, locus YNL071W, strain lat1, stronger effect = lower value 1 | S. cerevisiae deletion strains, locus YNL128W, strain TEP1, stronger effect = lower value 0.983 | S. cerevisiae deletion strains, locus YNL183C, strain NPR1, stronger effect = lower value 0.973 | S. cerevisiae deletion strains, locus YNL209W, strain ssb2, stronger effect = lower value 0.998 | S. cerevisiae deletion strains, locus YNL233W, strain BNI4, stronger effect = lower value 0.996 | S. cerevisiae deletion strains, locus YNL248C, strain rpa49, stronger effect = lower value 0.993 | S. cerevisiae deletion strains, locus YNL250W, strain rad50, stronger effect = lower value 0.967 | S. cerevisiae deletion strains, locus YNL271C, strain bni1, stronger effect = lower value 0.982 | S. cerevisiae deletion strains, locus YNL298W, strain CLA4, stronger effect = lower value 0.98 | S. cerevisiae deletion strains, locus YNL307C, strain MCK1, stronger effect = lower value 0.979 | S. cerevisiae deletion strains, locus YNL322C, strain KRE1 (second series), stronger effect = lower value 1 | S. cerevisiae deletion strains, locus YNL322C, strain KRE1, stronger effect = lower value 0.993 | S. cerevisiae deletion strains, locus YNR049C, strain mso1, stronger effect = lower value 0.995 | S. cerevisiae deletion strains, locus YNR052C, strain pop2, stronger effect = lower value 0.988 | S. cerevisiae deletion strains, locus YOL006C, strain TOP1, stronger effect = lower value 1.04 | S. cerevisiae deletion strains, locus YOL012C, strain htz1 0.96 | S. cerevisiae deletion strains, locus YOL147C, strain pex11, stronger effect = lower value 0.983 | S. cerevisiae deletion strains, locus YOR001W, strain rrp6, stronger effect = lower value 0.975 | S. cerevisiae deletion strains, locus YOR061W, strain CKA2, stronger effect = lower value 0.986 | S. cerevisiae deletion strains, locus YOR069W, strain VPS5, stronger effect = lower value 0.99 | S. cerevisiae deletion strains, locus YOR070C, strain gyp1, stronger effect = lower value 1 | S. cerevisiae deletion strains, locus YOR080W, strain dia2, stronger effect = lower value 0.997 | S. cerevisiae deletion strains, locus YOR083W, strain WHI5, stronger effect = lower value 0.973 | S. cerevisiae deletion strains, locus YOR106W, strain vam3, stronger effect = lower value 0.977 | S. cerevisiae deletion strains, locus YOR136W, strain idh2, stronger effect = lower value 0.987 | S. cerevisiae deletion strains, locus YOR144C, strain elg1, stronger effect = lower value 0.987 | S. cerevisiae deletion strains, locus YOR184W, strain ser1, stronger effect = lower value 0.978 | S. cerevisiae deletion strains, locus YOR231W, strain MKK1, stronger effect = lower value 1.01 | S. cerevisiae deletion strains, locus YOR265W, strain rbl2, stronger effect = lower value 0.996 | S. cerevisiae deletion strains, locus YOR270C, strain vph1, stronger effect = lower value 0.989 | S. cerevisiae deletion strains, locus YOR290C, strain snf2, stronger effect = lower value 0.997 | S. cerevisiae deletion strains, locus YOR316C, strain cot1, stronger effect = lower value 0.983 | S. cerevisiae deletion strains, locus YPL051W, strain arl3, stronger effect = lower value 0.995 | S. cerevisiae deletion strains, locus YPL055C, strain LGE1, stronger effect = lower value 1.01 | S. cerevisiae deletion strains, locus YPL078C, strain atp4, stronger effect = lower value 0.974 | S. cerevisiae deletion strains, locus YPL106C, strain sse1, stronger effect = lower value 1.02 | S. cerevisiae deletion strains, locus YPL240C, strain hsp82, stronger effect = lower value 1 | S. cerevisiae deletion strains, locus YPL241C, strain CIN2, stronger effect = lower value 0.993 | S. cerevisiae deletion strains, locus YPL256C, strain CLN2, stronger effect = lower value 1.02 | S. cerevisiae deletion strains, locus YPR119W, strain clb2, stronger effect = lower value 0.979 | S. cerevisiae deletion strains, locus YPR141C, strain kar3, stronger effect = lower value 0.981 | S. cerevisiae deletion strains, locus YPR163C, strain tif3, stronger effect = lower value 0.98 | S. cerevisiae deletion strains, locus YPR167C, strain met16, stronger effect = lower value 0.982 | S. cerevisiae deletion strains, strain wtn01, stronger effect = lower value 0.983 | S. cerevisiae strains, strain wild type, stronger effect = lower value 0.991

— PubChem BioAssay AID1159580 (chemical genetic matrix, 2015)
